Source: the supplement of paper PMC3898565
Structures can show the parent of a compound that is named as a salt. ± gives the uncertainty stated by the source.

system: U87; assay: cell viability relative to vehicle control; higher = less growth inhibition (less active); details: 10 µM; 72 h
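Note: viable cell number estimated from Alamar Blue fluorescence read at 560/90, part of a single-dose primary screen of an FDA-approved drug library.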

| SMILES | cell viability |
| --- | --- |
| COc1ccnc(C[S+]([O-])c2nc3cc(OC(F)F)ccc3[nH]2)c1OC (configuration not stated) | 125.2 ± 1.1% |
| C[C@@H](O)[C@H]1C(=O)N2C(C(=O)O)=C(S[C@@H]3CN[C@H](C(=O)N(C)C)C3)[C@H](C)[C@H]12 | 106.4 ± 0.79% |
| Nc1ccc(O)c(C(=O)O)c1 [5-Amino-2-hydroxy-benzoic acid] | 102.5 ± 0.14% |
| COCCCOc1ccnc(C[S+]([O-])c2nc3ccccc3[nH]2)c1C (configuration not stated) | 108.6 ± 0.87% |
| CC(=O)SCC(Cc1ccccc1)C(=O)NCC(=O)OCc1ccccc1 (configuration not stated) | 103 ± 2% |
| COC(=O)C1=C(C)NC(C)=C(C(=O)OC2CCCN(Cc3ccccc3)C2)C1c1cccc([N+](=O)[O-])c1 (configuration not stated) | 104 ± 1.2% |
| Cc1ncc([N+](=O)[O-])n1CCO | 104 ± 1.2% |
| CC[C@@H]1C(=O)OC[C@@H]1Cc1cncn1C | 101 ± 0.86% |
| COC(=O)Nc1nc2cc(C(=O)c3ccc(F)cc3)ccc2[nH]1 | 30 ± 7.6% |
| CN(C)CCOC(C)(c1ccccc1)c1ccccn1 (configuration not stated) [doxylamine succinate] | 96.6 ± 1.2% |
| COc1ccc(/C=C/C(=O)Nc2ccccc2C(=O)O)cc1OC | 104 ± 1.1% |
| O=C1CCc2ccc(OCCCCN3CCN(c4cccc(Cl)c4Cl)CC3)cc2N1 | 102 ± 1.1% |
| O=C(O)Cc1ccccc1Nc1c(Cl)cccc1Cl | 105.9 ± 0.17% |
| COc1ccccc1N1CCN(CCCNc2cc(=O)n(C)c(=O)n2C)CC1 | 109 ± 1.7% |
| COc1cc(OC)c(C(=O)CCCN2CCCC2)c(OC)c1 [Buflomedil HCl] | 105 ± 2.7% |
| CCN1CCCC1CNC(=O)c1cc(S(=O)(=O)CC)c(N)cc1OC (configuration not stated) [Amisulpride] | 101.2 ± 0.96% |
| CS(=O)(=O)c1ccc(-c2cc(Br)sc2-c2ccc(F)cc2)cc1 | 107.7 ± 0.82% |
